Coupling enz: counter-screen for Giardia aldolase inhibitors: coupling enzyme system; coupling enzyme system counterscreen, AmpLite Red fluorescence; activity change, negative = inhibition, % at 58.2 µM, hits read low; actives 0.67% (n = 290,000); in the data active means activity change below about -30%
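Coupling enzymes only (glyceraldehyde-3-phosphate) + compound, at 57.5 uM final, 10 min RT; add substrate/coupling/AmpLite Red mix, 20 min RT; fluorescence ex 525/em 598 nm. Actives flag coupling-system interference.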
ELG1 DNA repair: ELG1-dependent DNA repair inhibition; HEK293T ELG1-luciferase reporter, luminescence, 16 h; DNA damage induced by 5-fluorouridine; Potency, µM (highest dose often 46.1 µM), for inactives: at the top dose activity change, negative = inhibition, hits mostly inhibitors; actives 2.3% (n = 330,000); AID 504467; further: potency means the concentration at half of the fitted maximal effect; nearly all actives have a fitted effect of over 55% in size
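HEK293T cells expressing luciferase-tagged ELG1 (2,000/well) received 5-Fluorouridine plus compound or DMSO for 16 hr at 37 °C. Luciferase was read by ONE-Glo luminescence after 30 min at room temperature.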
TSHR antagonist: human thyrotropin receptor antagonism; P16473; TSHR-expressing cells, TSH-stimulated cAMP HTRF, 2 h; active compounds read low; activity change, negative = inhibition, % at 11.5 µM; actives 0.2% (n = 330,000);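 active means activity change below a set negative limit, meaning inhibition stronger than a set level, cut at about -70% in these data; inconclusive means activity change between two set negative limits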
Target sequence (P16473 whole entry, looked up): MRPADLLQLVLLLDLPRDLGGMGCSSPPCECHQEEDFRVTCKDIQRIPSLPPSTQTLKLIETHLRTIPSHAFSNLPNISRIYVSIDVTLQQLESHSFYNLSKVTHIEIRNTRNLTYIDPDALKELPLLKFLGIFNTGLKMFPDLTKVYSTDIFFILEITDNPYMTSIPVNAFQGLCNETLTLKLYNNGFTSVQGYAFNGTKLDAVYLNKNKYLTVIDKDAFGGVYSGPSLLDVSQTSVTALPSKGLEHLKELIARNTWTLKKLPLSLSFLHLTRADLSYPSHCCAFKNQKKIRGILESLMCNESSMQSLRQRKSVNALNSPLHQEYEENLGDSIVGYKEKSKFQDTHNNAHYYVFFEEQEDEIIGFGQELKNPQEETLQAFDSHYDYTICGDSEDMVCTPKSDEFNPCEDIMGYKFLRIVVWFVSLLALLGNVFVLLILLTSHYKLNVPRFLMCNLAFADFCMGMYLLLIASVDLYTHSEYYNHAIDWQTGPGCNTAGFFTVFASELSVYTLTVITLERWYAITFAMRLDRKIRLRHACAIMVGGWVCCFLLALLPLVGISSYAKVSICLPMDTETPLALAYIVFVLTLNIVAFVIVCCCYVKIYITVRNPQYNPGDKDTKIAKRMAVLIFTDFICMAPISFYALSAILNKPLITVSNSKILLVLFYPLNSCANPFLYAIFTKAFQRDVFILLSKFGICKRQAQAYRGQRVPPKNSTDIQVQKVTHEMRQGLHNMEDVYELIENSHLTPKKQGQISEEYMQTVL
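Competitive HTRF cAMP read-out (cryptate anti-cAMP antibody, cAMP-d2; 30 min, room temperature) in freshly harvested TSHR cells. Compounds added before TSH at EC80 (4nM final), followed by 2 hours' incubation at 37 deg C.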
VP16 counter: inhibits Gal4-VP16 luciferase reporter, ROR gamma counter-screen; Drosophila S2 Gal4-VP16 UAS-luciferase, luminescence, 20 h; Potency, µM (highest dose often 53.6 µM), for inactives: at the top dose activity, negative = inhibition, usual class: inhibitors; actives 3.5% (n = 310,000); AID 2546;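 further: Gal4-VP16 expression switched on by copper sulfate through the metallothionein promoter; potency means the concentration at half of the fitted maximal effect; nearly all actives have a fitted effect of over 50% in size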
RORg inh: inhibitors of mouse ROR gamma transcriptional activity; P51450; Drosophila S2 Gal4-RORgamma UAS-luciferase reporter, 20 h; Potency, µM (doses to about 53.6 µM), for inactives: top-dose activity change, negative = inhibition, hits mostly inhibitors; actives 5.4% (n = 310,000); further: potency means the concentration at half of the fitted maximal effect; nearly all actives have a fitted effect of over 60% in size
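Drosophila Schneider cells stably carrying a metallothionein-driven Gal4 DBD–ROR gamma fusion and a UAS-Photinus luciferase reporter were exposed to compound for 1 hr, then induced with copper sulfate (700 uM final) for 20 hr at ambient temperature before luminescence reading.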
Numbers without * were called inactive; ? = inconclusive; . = no result shown; [ ] = another dose, or the depositor's remark. An excerpt weighted towards active compounds, which were near 8% of everything screened. Unless noted, the call rests on the fitted dose curve; in most records, active means well fitted curve in the direction sought with a large enough effect; inconclusive means small, poorly fitted or top-dose-only effect, or another doubt; inactive means no such curve, though single readings can be large; an effect the other way counts as inactive or inconclusive. On the % scale 0 is the no-effect control and ±100 the full control effect.

SMILES | Coupling enz | ELG1 DNA repair | TSHR antagonist | VP16 counter | RORg inh
CC12CC3CC(C)(C1)CC(C(=O)NC(=S)N1CCCCC1)(C3)C2 | 1.8 | 3.6% | 15.8 | ? | 0.447µM*
Cc1sc2nc(CN(Cc3cccs3)C(=O)NC3CCCCC3)[nH]c(=O)c2c1C | -5.3 | 9.2µM* | -4.9 | -10.1% | 1.0%
Cc1ccc(S(=O)(=O)N2CCCCC2)cc1NC(=O)c1cncc(Br)c1 | . | 5.8µM* | -4.8 | . | .
CC(C)Cn1c(N)c(S(=O)(=O)c2cccs2)c2nc3ccccc3nc21 | -31.2* | ? | 5.4 | -17.1% | -14.2%
Cc1ccc(S(=O)(=O)N2CCOCC2)cc1C(=O)OCC(=O)NC1CCCC1 | . | -0.6% | 8.3 | . | .
O=S(Cc1ccc(Br)cc1)Cc1nnc(SCc2c(F)cccc2Cl)n1-c1ccccc1 (stereo unspecified) | 1.6 | 23.1µM* | 0.2 | -6.5% | ?
CC[C@]12c3[nH]c4ccc(Cl)cc4c3CCN1C(=O)[C@@H](CC(=O)NCC13CC4CC(CC(C4)C1)C3)C[C@@H]2C(=O)N1CCN(C(=O)c2ccco2)CC1 | . | 20.6µM* | 12.1 | . | .
Cc1ccsc1CN(C)C(=O)CN1C(=O)NC2(CCCCC2C)C1=O (stereo unspecified) | . | 2.2% | 6.7 | . | .
N/C(COc1cccc(C(F)(F)F)c1)=N\NC(=O)c1cccnc1Oc1ccccc1 | 0.2 | -19.1% | 5.3 | 1.26µM* | 0.501µM*
O=c1c(-c2cc(F)cc(F)c2)nc2cnc(Oc3ccccc3)nc2n1C1CC1 | 0.6 | . | . | 1.5% | 18.4%
CC(C)C[C@@H](CC(=O)N[C@@H](CCC(=O)O)CC(=O)O)NC(=O)[C@@H]1CNCC[C@H]1NC(=O)C[C@@H](NC(=O)C[C@H](Cc1ccccc1)NC(=O)[C@@H]1CCCC[C@H]1N)C(C)C | 5.7 | . | . | -9.7% | -24.6%
N#Cc1ccc2c(c1)C[C@]1(c3ccsc3)OC3=C(C(=O)OC4(CCCCC4)C3)C2O1 | 0.7 | . | . | -7.5%[10 µM] | -15.4%[10 µM]
O=C(NN=Cc1ccc(O)cc1)c1ccccc1NS(=O)(=O)c1cccs1 | . | 16.8% | . | . | .
C/C=C(\C=C\[C@@H](C)C/C=C/CC/C=C/C=C\C[C@@H](OC)/C(C)=C\C=C(C)C)CC(=O)O | -3.2 | . | . | -2.4% | -1.6%
O=C(C1=C[C@@H](c2csc3ccccc23)C[C@@H](OCc2ccc(CO)cc2)O1)N1CCN(Cc2ccc3c(c2)OCO3)CC1 | 0.3 | 9.2µM* | -6.8 | -0.7% | 15.5%
O=C(NC(=S)NC1C2CC3CC(C2)CC1C3)C12CC3CC(CC(C3)C1)C2 (stereo unspecified) | 0.5 | 20.1% | 9.4 | 2.82µM* | 1µM*
O=C(/C=C/c1ccccc1)N1CCN(CCN2C(=O)c3cccc4cccc(c34)C2=O)CC1 | 2.2 | 10.3µM* | -3.6 | 2.1% | 4.2%
C=CC[C@@H](CC(=O)N[C@@H](CO)Cc1ccccc1)C(=O)NC[C@@H](OC(=O)[C@@H](CC=C)Cc1ccc(F)cc1)c1ccccc1 | . | 3.9% | 11.0 | . | .
COCCn1c(COc2ccc(C)cc2)nc2ccccc21 | -2.3 | ? | 7.1 | -15.8% | 11.2µM*
C=CCn1c(COc2ccc(F)cc2)nnc1SC(C)C(=O)NCC1CCCO1 (stereo unspecified) | . | -14.3% | 2.4 | . | .
CC(=O)OC[C@@H]1O[C@@H](O/N=C2/C[C@@H](O)[C@@H](O)[C@@H]3[C@@H]4C(=O)N(C[C@@H]5CCCO5)C(=O)[C@H]4CC[C@H]23)[C@H](OC(C)=O)[C@H](OC(C)=O)[C@@H]1OC(C)=O | 8.3 | . | . | 5.4%[10 µM] | -0.2%[10 µM]
CNc1nc(-c2ccccn2)nnc1-c1ccccc1 | 1.2 | -9.6% | 1.8 | 3.4% | -6.2%
O=C(NCc1ccco1)C(c1ccccc1)N(Cc1ccccc1)C(=O)Cn1nnc2ccccc21 (stereo unspecified) | -0.1 | 18.4µM* | -12.0 | -11.8% | -6.5%
O=c1c(Cl)nc2cc(Cl)ccc2n1CCNc1ncc(C(F)(F)F)cc1Cl | 0.9 | ? | -23.8 | 5.01µM* | 11.2µM*
O=C(Nc1ccc(Cl)cc1)Nc1cccc2nsnc12 | -6.2 | ? | -18.3 | ? | 91.6%
SMILES | Coupling enz | ELG1 DNA repair | TSHR antagonist | VP16 counter | RORg inh
Nc1nc(Nc2ccccc2)nc2ccccc12 | -0.8 | ? | -6.4 | ? | ?
COc1ccc(CCn2c(SCC(=O)Nc3cc(C)on3)nc3ccccc3c2=O)cc1OC | -0.9 | 3.8% | -7.1 | -0.1% | -11.0%
CCCc1nc2ccccc2c(C(=O)OCC(=O)N2CCc3ccccc32)c1CC | -1.7 | 16.4µM* | -25.6 | -12.0% | 28.0%
CC(=O)/C(=N/Nc1ccc(C)cc1)Sc1nnc(CCc2ccccc2)n1-c1ccccc1 | -2.6 | -24.5% | 7.1 | ? | ?
COc1ccc(NC(=O)C2CCC(=O)N2S(=O)(=O)c2ccc(C)cc2)cc1Cl (stereo unspecified) | -3.4 | 1.0% | 13.0 | 1.1% | 6.7%
CC(C)(C)S(=O)(=O)c1cnc2c(-c3ccc(F)cc3)cnn2c1N | 1.7 | 20.5% | -5.6 | -3.8% | 4.47µM*
COc1ccc(-n2nc(C(=O)NCC(=O)N3CC(C)CC(C)C3)c3ccccc3c2=O)cc1 (stereo unspecified) | 1.5 | 13µM* | -10.6 | -3.9% | 29.1%
O=c1cc(-c2ccccc2O)oc2ccc3ccccc3c12 | -0.6 | . | . | 7.08µM* | 6.31µM*
COc1cc(/C=C/c2sc3ccccc3[n+]2CCCS(=O)(=O)[O-])ccc1O | -34.0* | -11.4% | -29.2 | ? | ?
CNC(=O)c1cc(S(=O)(=O)NCc2ccncc2)ccc1OC | -2.7 | -13.4% | -12.6 | ? | -4.6%
O=C(O)[C@@H]1C[C@H](C(=O)O)N1 | 1.5 | . | 17.4 | -1.7% | 18.7%
CC(C)(OC(=O)c1ccc(F)cc1)c1cc2ccccc2c(=O)o1 | . | 19.8% | -15.6 | . | .
COc1cc(-c2nc(-c3ccc4c(c3)-c3ccccc3S4(=O)=O)c(-c3ccccc3)[nH]2)cc(OC)c1OC | -1.6 | 2.59µM* | -5.4 | ? | -27.9%
CC(=O)OC1=C(C#N)Cn2ccc3cccc1c32 | -40.9* | -0.2% | 16.7 | -2.1% | 16.5%
COc1nc(-c2cccc([N+](=O)[O-])c2)nc2ccccc12 | -0.1 | -7.3% | -9.5 | 0.8% | 28.8%
O=c1cc(-c2ccccc2)nc2n1Cc1ccccc1-2 | 0.3 | 14.6% | 27.4 | 2.1% | -13.9%
O=C(CCl)Nc1cccc(-c2cnc3ccccc3n2)c1 | 0.9 | 9.2µM* | 2.7 | -8.1% | 6.3%
Cc1ccc(NC(=S)NC(=O)CC2CC(C)(C)OC2=O)cc1 (stereo unspecified) | 1.2 | 13.0% | -5.9 | -6.2% | ?
CCOc1ccc(NC(=S)NNc2ccnc3cc(Cl)ccc23)cc1 | -0.4 | 23.1µM* | 2.0 | -7.9% | 6.9%
NNC(=O)CSc1c(-c2ccccc2)c2cc(Cl)ccc2[nH]c1=O | -2.7 | 22.5% | -3.3 | 5.1% | -2.7%
Cc1ccc(OCCSCc2nc3ccccc3[nH]2)cc1 | 0.2 | ? | -11.2 | ? | -31.4%
